Values joined by “and” are separate entries in the source; they are usually repeats but may differ in a detail not shown here. Equal entries are not always repeated. The whole screen tested about 5,500 compounds, of which about 2,000 (36%) were called active. Another 18% or so got no clear call; they are omitted. Rule as the data show it: active = normalized growth mostly below about 0.91 (no sharp cut-off); inconclusive = no clear call, values can overlap the other calls; inactive = mostly above about 0.92. This is one part of the list.
Test: chemical genetic growth profiling, strain panel (AID 1159580);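 also: tested at 20 µM; growth read once vehicle control cultures reached saturation at 30 °C; 1 = growth at the plate median or of vehicle wells; lower values mean less growth of the strain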
Conditions: S. cerevisiae deletion strains, growth OD

Measured: normalized growth

CC(=O)OCC1=C(C(=O)O)N2C(=O)[C@@H](NC(=O)Cc3cccs3)[C@H]2SC1
inactive: locus YAL013W, strain DEP1, active compounds read low 0.991 | locus YAL021C, strain ccr4, active compounds read low 1.03 | locus YAL026C, strain drs2, active compounds read low 0.991 | locus YAL030W, strain snc1, active compounds read low 1.02 | locus YBL061C, strain skt5, active compounds read low 1.03 | locus YBR009C, strain hhf1, active compounds read low 0.974 | locus YBR021W, strain FUR4, active compounds read low 1.01 | locus YBR023C, strain chs3, active compounds read low 1.03 | locus YBR171W, strain sec66, active compounds read low 1.02 | locus YBR229C, strain ROT2, active compounds read low 0.948 | locus YBR231C, strain swc5, active compounds read low 0.988 | locus YBR279W, strain paf1, active compounds read low 0.987 | locus YCL011C, strain gbp2, active compounds read low 0.973 | locus YCL016C, strain dcc1, active compounds read low 0.986 | locus YCL029C, strain bik1, active compounds read low 0.984 | locus YCL069W, strain vba3, active compounds read low 1.01 | locus YCR088W, strain abp1, active compounds read low 1.01 | locus YDL005C, strain med2, active compounds read low 1.03 | locus YDL035C, strain GPR1, active compounds read low 0.96 | locus YDL040C, strain nat1, active compounds read low 1.02 | locus YDL074C, strain BRE1, active compounds read low 0.993 | locus YDL101C, strain DUN1, active compounds read low 0.989 | locus YDL134C, strain PPH21, active compounds read low 0.959 | locus YDL185W, strain tfp1, active compounds read low 0.965 | locus YDL192W, strain arf1, active compounds read low 0.977 | locus YDR001C, strain nth1, active compounds read low 1.02 | locus YDR069C, strain doa4, active compounds read low 1.03 | locus YDR101C, strain arx1, active compounds read low 0.972 | locus YDR137W, strain rgp1, active compounds read low 0.962 | locus YDR150W, strain NUM1, active compounds read low 0.983 | locus YDR159W, strain sac3, active compounds read low 1.05 | locus YDR162C, strain NBP2, active compounds read low 0.948 | locus YDR195W, strain ref2 1.04 | locus YDR297W, strain sur2, active compounds read low 1.02 | locus YDR318W, strain mcm21, active compounds read low 0.991 | locus YDR334W, strain swr1, active compounds read low 0.986 | locus YDR335W, strain msn5, active compounds read low 0.99 | locus YDR388W, active compounds read low 0.981 | locus YDR392W, strain spt3, active compounds read low 0.959 | locus YDR502C, strain sam2, active compounds read low 0.997 | locus YEL003W, strain gim4, active compounds read low 1 | locus YEL037C, strain rad23, active compounds read low 1 | locus YEL061C, strain CIN8 (second series), active compounds read low 1.01 | locus YEL061C, strain CIN8, active compounds read low 0.984 | locus YER015W, strain faa2, active compounds read low 0.972 | locus YER016W, strain bim1, active compounds read low 0.987 | locus YER110C, active compounds read low 0.972 | locus YER111C, strain swi4, active compounds read low 0.995 | locus YER155C, strain BEM2 (second series), active compounds read low 1 | locus YER155C, strain BEM2, active compounds read low 1 | locus YER167W, strain BCK2, active compounds read low 0.986 | locus YFR010W, strain ubp6, active compounds read low 1.01 | locus YGL078C, strain dbp3, active compounds read low 0.987 | locus YGL086W, strain mad1, active compounds read low 0.979 | locus YGL167C, strain pmr1, active compounds read low 1.02 | locus YGL173C, strain kem1, active compounds read low 0.987 | locus YGL227W, strain vid30, active compounds read low 1.04 | locus YGL240W, strain doc1, active compounds read low 1.06 | locus YGL248W, strain PDE1, active compounds read low 1.01 | locus YGL253W, strain hxk2, active compounds read low 1 | locus YGR135W, strain pre9, active compounds read low 1.04 | locus YGR252W, strain gcn5, active compounds read low 1.03 | locus YHR013C, strain ard1, active compounds read low 1.03 | locus YHR027C, strain rpn1, active compounds read low 0.994 | locus YHR030C, strain SLT2, active compounds read low 0.977 and 0.94 | locus YHR079C, strain IRE1 (second series), active compounds read low 0.995 | locus YHR079C, strain IRE1, active compounds read low 0.976 | locus YHR094C, strain hxt1, active compounds read low 0.982 | locus YHR129C, strain ARP1, active compounds read low 0.984 | locus YHR142W, strain chs7, active compounds read low 0.995 | locus YHR200W, strain rpn10, active compounds read low 0.983 | locus YIL066C, strain RNR3, active compounds read low 0.972 | locus YIL073C, strain SPO22, active compounds read low 1.04 | locus YIL125W, strain kgd1, active compounds read low 0.983 | locus YIR030C, strain dcg1, active compounds read low 0.99 | locus YJL092W, strain hpr5, active compounds read low 1.01 | locus YJL095W, strain BCK1 (second series), active compounds read low 1 | locus YJL095W, strain BCK1, active compounds read low 1.05 and 0.96 | locus YJL115W, strain asf1, active compounds read low 1.02 | locus YJL129C, strain trk1, active compounds read low 1.05 | locus YJL134W, strain LCB3, active compounds read low 0.99 | locus YJL154C, strain vps35, active compounds read low 1.02 | locus YJL164C, strain tpk1, active compounds read low 0.972 | locus YJL166W, strain qcr8, active compounds read low 0.996 | locus YJL168C, strain set2, active compounds read low 0.986 | locus YJL187C, strain SWE1 (second series), active compounds read low 1.01 | locus YJL187C, strain SWE1, active compounds read low 1.01 | locus YJR043C, strain POL32, active compounds read low 0.963 | locus YJR066W, strain TOR1, active compounds read low 0.995 | locus YJR075W, strain HOC1, active compounds read low 1 | locus YKL009W, strain mrt4, active compounds read low 1 | locus YKL068W, active compounds read low 0.977 | locus YKL085W, strain MDH1 (second series), active compounds read low 0.966 | locus YKL085W, strain MDH1, active compounds read low 0.966 | locus YKL160W, strain elf1, active compounds read low 1.01 | locus YKR001C, strain vps1, active compounds read low 0.986 | locus YKR026C, strain gcn3, active compounds read low 1.04 | locus YKR091W, strain srl3, active compounds read low 0.999 | locus YLL001W, strain dnm1, active compounds read low 0.992 | locus YLL026W, active compounds read low 1.02 | locus YLL041C, strain sdh2, active compounds read low 1.02 | locus YLR027C, strain aat2, active compounds read low 1.01 | locus YLR039C, strain RIC1, active compounds read low 0.986 | locus YLR058C, strain SHM2, active compounds read low 0.978 | locus YLR102C, strain apc9, active compounds read low 0.987 | locus YLR113W, strain HOG1, active compounds read low 0.971 | locus YLR221C, strain rsa3, active compounds read low 0.996 | locus YLR258W, strain gsy2, active compounds read low 1 | locus YLR262C, strain YPT6 (second series), active compounds read low 1.01 | locus YLR262C, strain YPT6, active compounds read low 0.937 | locus YLR268W, strain sec22, active compounds read low 0.975 | locus YLR320W, strain mms22, active compounds read low 0.978 | locus YLR330W, strain CHS5, active compounds read low 0.99 | locus YLR342W, strain FKS1 (second series), active compounds read low 1 | locus YLR342W, strain FKS1, active compounds read low 0.992 | locus YLR357W, strain rsc2, active compounds read low 0.991 | locus YLR370C, strain arc18, active compounds read low 1 | locus YLR371W, strain rom2, active compounds read low 0.998 | locus YLR384C, strain iki3, active compounds read low 1.03 | locus YLR418C, strain cdc73, active compounds read low 1.01 | locus YML016C, strain PPZ1, active compounds read low 0.996 | locus YML032C, strain rad52, active compounds read low 0.98 | locus YML120C, strain ndi1, active compounds read low 1 | locus YML124C, strain tub3, active compounds read low 0.985 | locus YMR058W, strain fet3, active compounds read low 0.923 | locus YMR078C, strain ctf18, active compounds read low 0.986 | locus YMR125W, strain sto1, active compounds read low 1.03 | locus YMR129W, active compounds read low 1.02 | locus YMR205C, strain PFK2, active compounds read low 1.02 | locus YMR223W, strain ubp8, active compounds read low 1.01 | locus YMR231W, strain pep5, active compounds read low 1.01 | locus YMR263W, strain SAP30, active compounds read low 0.998 | locus YMR307W, strain GAS1, active compounds read low 0.898 | locus YNL067W, strain RPL9B, active compounds read low 1.01 | locus YNL071W, strain lat1, active compounds read low 0.994 | locus YNL183C, strain NPR1, active compounds read low 0.919 | locus YNL209W, strain ssb2, active compounds read low 1 | locus YNL233W, strain BNI4, active compounds read low 1.03 | locus YNL248C, strain rpa49, active compounds read low 0.993 | locus YNL250W, strain rad50, active compounds read low 0.995 | locus YNL271C, strain bni1, active compounds read low 1 | locus YNL298W, strain CLA4, active compounds read low 0.979 | locus YNL307C, strain MCK1, active compounds read low 0.988 | locus YNL322C, strain KRE1 (second series), active compounds read low 1.01 | locus YNL322C, strain KRE1, active compounds read low 0.989 | locus YNR049C, strain mso1, active compounds read low 1.02 | locus YNR052C, strain pop2, active compounds read low 0.985 | locus YOL006C, strain TOP1, active compounds read low 1.13 | locus YOL012C, strain htz1 0.756 | locus YOL147C, strain pex11, active compounds read low 0.986 | locus YOR001W, strain rrp6, active compounds read low 1.02 | locus YOR061W, strain CKA2, active compounds read low 0.968 | locus YOR069W, strain VPS5, active compounds read low 0.987 | locus YOR070C, strain gyp1, active compounds read low 0.995 | locus YOR080W, strain dia2, active compounds read low 1.02 | locus YOR083W, strain WHI5, active compounds read low 0.993 | locus YOR106W, strain vam3, active compounds read low 0.981 | locus YOR136W, strain idh2, active compounds read low 0.983 | locus YOR144C, strain elg1, active compounds read low 0.988 | locus YOR184W, strain ser1, active compounds read low 1 | locus YOR231W, strain MKK1, active compounds read low 0.972 | locus YOR265W, strain rbl2, active compounds read low 1.02 | locus YOR270C, strain vph1, active compounds read low 0.925 | locus YOR290C, strain snf2, active compounds read low 0.992 | locus YOR316C, strain cot1, active compounds read low 0.973 | locus YPL051W, strain arl3, active compounds read low 0.995 | locus YPL055C, strain LGE1, active compounds read low 0.989 | locus YPL078C, strain atp4, active compounds read low 1.02 | locus YPL106C, strain sse1, active compounds read low 0.945 | locus YPL240C, strain hsp82, active compounds read low 1.04 | locus YPL256C, strain CLN2, active compounds read low 0.962 | locus YPR119W, strain clb2, active compounds read low 0.984 | locus YPR141C, strain kar3, active compounds read low 0.983 | locus YPR163C, strain tif3, active compounds read low 0.984 | locus YPR167C, strain met16, active compounds read low 0.997 | strain wtn01, active compounds read low 1

Source: PubChem BioAssay AID1159580 (chemical genetic matrix, 2015)
